Where “and” joins values, the source holds several entries; their conditions need not be identical. Identical values can stand only once. This is part of a sample that, as a whole, favours compounds with a hit. Of some 83,000 tested, about 20% had one in any assay.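 Single-concentration screen, 48 h exposure, 96-well plates. Endpoint: percent growth. Below 10 = active.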 Calls of active or inactive are those of the source.

Among the test systems are HT29 colon; SNB-75 CNS; SNB-19 CNS; U251 CNS; PC-3 prostate; SK-MEL-5 melanoma; UACC-62 melanoma; LOX IMVI melanoma; SK-MEL-28 melanoma; SK-MEL-2 melanoma; EKVX NSCLC; SN12C renal; UO-31 renal; TK-10 renal; ACHN renal; CAKI-1 renal; CCRF-CEM leukemia; MOLT-4 leukemia.
Assay in all cases: NCI-60 one-dose screen, 48 h (100 = growth as untreated, 0 = no growth, -100 = all killed)
Another assay concerns A498 renal. Particulars: 10 µM unless noted.
In a further assay the test system is HCT-15 colon. Particulars: 10 µM unless noted.

For the molecule `COc1ccc(Cl)cc1C(=O)NCCc1ccc(S(=O)(=O)NC(=O)NC2CCCCC2)cc1`, the growth with HT29 colon (10 µM) was 127% (inactive) and 131% (inactive); with HT29 colon (100 µM), 77% (inactive); in the assay on SNB-75 CNS (10 µM) it was 104% (inactive) and 94% (inactive); in the assay on SNB-75 CNS (100 µM), 67.4% (inactive); in the assay on SNB-19 CNS (10 µM), 104% (inactive) and 97.9% (inactive); with SNB-19 CNS (100 µM), 68.5% (inactive). Also, the growth with U251 CNS (10 µM) is 94.3% (inactive) and 98.7% (inactive); with U251 CNS (100 µM) it was 60.3% (inactive); with PC-3 prostate (10 µM), 93.2% (inactive) and 110% (inactive); in the assay on PC-3 prostate (100 µM) it was 52.8% (inactive); in the assay on SK-MEL-5 melanoma (10 µM) it was 101% (inactive) and 96.2% (inactive); with SK-MEL-5 melanoma (100 µM) it was 45.5% (inactive). For the same molecule, the growth is 83.8% (inactive) and 92.1% (inactive) with UACC-62 melanoma (10 µM); 51.2% (inactive) in the assay on UACC-62 melanoma (100 µM); 102% (inactive) and 95.9% (inactive) in the assay with LOX IMVI melanoma (10 µM); 64.7% (inactive) in the assay on LOX IMVI melanoma (100 µM); 132% (inactive) and 118% (inactive) with SK-MEL-28 melanoma (10 µM); 57.5% (inactive) in the assay with SK-MEL-28 melanoma (100 µM). The growth with SK-MEL-2 melanoma (10 µM) is 113% (inactive); in the assay on SK-MEL-2 melanoma (100 µM) it was 75.8% (inactive); with EKVX NSCLC (10 µM) it was 95.5% (inactive) and 99.6% (inactive); in the assay with EKVX NSCLC (100 µM), 58.6% (inactive); in the assay on SN12C renal (10 µM) it was 91.4% (inactive) and 93.8% (inactive); with SN12C renal (100 µM), 71.4% (inactive). Also, the growth in the assay on UO-31 renal (10 µM) is 96.2% (inactive) and 79.1% (inactive); in the assay on UO-31 renal (100 µM), 40.6% (inactive); in the assay with TK-10 renal (10 µM), 115% (inactive) and 99.1% (inactive); in the assay with TK-10 renal (100 µM), 92.1% (inactive); with ACHN renal (10 µM), 96.9% (inactive) and 101% (inactive); with ACHN renal (100 µM) it was 54.8% (inactive). For the same molecule, the growth in the assay on CAKI-1 renal (10 µM) is 94.5% (inactive) and 94.3% (inactive); in the assay with CAKI-1 renal (100 µM) it was 56.7% (inactive); in the assay on A498 renal, 73.2% (inactive); in the assay with CCRF-CEM leukemia (10 µM) it was 86.3% (inactive) and 95.1% (inactive); with CCRF-CEM leukemia (100 µM), 64.1% (inactive); with MOLT-4 leukemia (10 µM) it was 113% (inactive) and 98.6% (inactive). Besides, the growth in the assay with MOLT-4 leukemia (100 µM) is 60.6% (inactive).

With `c1ccc(N(c2ccccc2)c2ccccc2)cc1`, the growth is 99.8% (inactive) with HCT-15 colon; 97% (inactive) with HT29 colon (10 µM unless noted); 102% (inactive) in the assay on SNB-19 CNS (10 µM unless noted); 102% (inactive) in the assay with U251 CNS (10 µM unless noted); 101% (inactive) with PC-3 prostate (10 µM unless noted); 113% (inactive) in the assay with SK-MEL-5 melanoma (10 µM unless noted). In addition, the growth with UACC-62 melanoma (10 µM unless noted) is 104% (inactive); with LOX IMVI melanoma (10 µM unless noted), 94.5% (inactive); with SK-MEL-28 melanoma (10 µM unless noted), 117% (inactive); with SK-MEL-2 melanoma (10 µM unless noted), 99.8% (inactive); with EKVX NSCLC (10 µM unless noted), 101% (inactive); in the assay on SN12C renal (10 µM unless noted), 106% (inactive). The growth in the assay on TK-10 renal (10 µM unless noted) is 98.9% (inactive); in the assay with ACHN renal (10 µM unless noted) it was 103% (inactive); in the assay with CAKI-1 renal (10 µM unless noted), 90.3% (inactive); in the assay on A498 renal, 117% (inactive); with CCRF-CEM leukemia (10 µM unless noted), 98% (inactive); in the assay with MOLT-4 leukemia (10 µM unless noted), 95.4% (inactive).

Regarding `N/C(=N\N=C\c1ccc2c(c1)OCO2)N/N=C\c1ccc2c(c1)OCO2`, the growth in the assay with HCT-15 colon was 103% (inactive) and 93.7% (inactive); in the assay with HT29 colon (10 µM unless noted) it was 88.4% (inactive) and 13% (inactive); in the assay on SNB-75 CNS (10 µM unless noted), 113% (inactive) and 135% (inactive); with SNB-19 CNS (10 µM unless noted), 108% (inactive) and 92.1% (inactive); in the assay with U251 CNS (10 µM unless noted), 99.4% (inactive) and 84.6% (inactive); with PC-3 prostate (10 µM unless noted), 103% (inactive) and 89.6% (inactive). Further, the growth in the assay on SK-MEL-5 melanoma (10 µM unless noted) is 112% (inactive); in the assay on UACC-62 melanoma (10 µM unless noted), 112% (inactive) and 90.7% (inactive); in the assay with SK-MEL-28 melanoma (10 µM unless noted) it was 112% (inactive) and 45.6% (inactive); with SK-MEL-2 melanoma (10 µM unless noted), 103% (inactive) and 136% (inactive); in the assay with EKVX NSCLC (10 µM unless noted), 113% (inactive); with SN12C renal (10 µM unless noted) it was 107% (inactive) and 89% (inactive). For the same molecule, the growth in the assay on UO-31 renal (10 µM unless noted) was 99.5% (inactive) and 77.3% (inactive); with TK-10 renal (10 µM unless noted), 140% (inactive) and 153% (inactive); in the assay on ACHN renal (10 µM unless noted), 111% (inactive) and 97.7% (inactive); in the assay with A498 renal it was 121% (inactive) and 85.9% (inactive); in the assay with CCRF-CEM leukemia (10 µM unless noted), 50.6% (inactive) and 45.3% (inactive); with MOLT-4 leukemia (10 µM unless noted), 95.4% (inactive) and 50.3% (inactive).

As to `CC(C)O/N=C/c1cc(NC(=S)OC(C)C)ccc1Cl`, the growth in the assay with UACC-62 melanoma (10 µM unless noted) is 13.4% [100 µM] (inactive) and 21.6% [100 µM] (inactive).

For `COc1ccc(N=C(C)C(C)=Nc2ccc(OC)cc2)cc1`, the growth in the assay with UACC-62 melanoma (10 µM unless noted) was 9.18% [100 µM] (active) and 4.99% [100 µM] (active).

Consider `CCOc1cc2c(cc1O)/C(=N/NS(=O)(=O)c1ccc(C)cc1)C[C@@H]1[C@@H]2CC[C@]2(C)[C@@H](O)CC[C@@H]12`, for which the growth is -88.9% [100 µM] (active) with UACC-62 melanoma (10 µM unless noted) and -22.6% [100 µM] (active) in the assay with TK-10 renal (10 µM unless noted).

As to `O=C(/C=C\c1ccnc2ccccc12)c1ccc([N+](=O)[O-])cc1`, the growth in the assay on HT29 colon (10 µM unless noted) was 70.3% (inactive) and 3.25% (active); with SNB-75 CNS (10 µM unless noted), 110% (inactive) and 86.5% (inactive); in the assay on SNB-19 CNS (10 µM unless noted), 90% (inactive) and 86.4% (inactive); with U251 CNS (10 µM unless noted), 95.3% (inactive) and 79.6% (inactive); with PC-3 prostate (10 µM unless noted), 93.8% (inactive) and 74.7% (inactive); in the assay on SK-MEL-5 melanoma (10 µM unless noted), 67.4% (inactive) and 53.8% (inactive). The growth with UACC-62 melanoma (10 µM unless noted) was 82.6% (inactive) and 70.7% (inactive); in the assay with LOX IMVI melanoma (10 µM unless noted), 52.1% (inactive) and 9.87% (active); in the assay on SK-MEL-28 melanoma (10 µM unless noted), 104% (inactive) and 92.1% (inactive); in the assay with SK-MEL-2 melanoma (10 µM unless noted) it was 83.4% (inactive) and 93.8% (inactive); in the assay on EKVX NSCLC (10 µM unless noted), 75.3% (inactive); in the assay on SN12C renal (10 µM unless noted), 96.9% (inactive) and 86.2% (inactive). The growth was 81.3% (inactive) and 86.9% (inactive) in the assay with TK-10 renal (10 µM unless noted); 75.2% (inactive) and 70.6% (inactive) in the assay with ACHN renal (10 µM unless noted); 89.8% (inactive) and 70.3% (inactive) with CAKI-1 renal (10 µM unless noted); 109% (inactive) and 55.2% (inactive) in the assay on A498 renal; 67.9% (inactive) and 28.6% (inactive) in the assay on CCRF-CEM leukemia (10 µM unless noted); 63.1% (inactive) and 49.3% (inactive) in the assay on MOLT-4 leukemia (10 µM unless noted).
